# Measurements reported in PubChem BioAssay (NCATS).
# Records with an inconclusive call do not appear. A call without a number means that no potency is given here. Calls of active or inactive are those of the source. Calls come from the whole dose curve; as a rule, active = well fitted activation curve with a large enough effect; inconclusive = small, poorly fitted or top-dose-only effect; inactive = flat fitted curve, though single readings scatter.
# Assay: Primary redox qHTS assay for identification of artifact compounds. (AID 1845223)
# Conditions: Amplex Red/HRP redox cycling with DTT, fluorescence; series mostly up to 53.8 µM
# Method in brief: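 Amplex Red (25 uM) and HRP (250 mU/mL) in HBSS, with compounds for 15 min, then 250 uM DTT for 30 min, room temperature, dark. Fluorescence 525/598 nm read; normalized to DMSO and 10 uM DA3003; Hill fit.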
row,SMILES,Potency
1,COC1CC(=O)C23C(=O)NC(Cc4c[nH]c5ccccc45)C2C(C)C2(C)OC2C3/C=C/CC(C)CC1O (centres undefined),inactive
2,Cc1ccc(C)c(NC(=O)[C@@H]2CCCN2S(=O)(=O)c2cccc3cccnc23)c1,inactive
3,Fc1ccc(-c2nc(-c3ccccc3F)[nH]c2-c2ccncc2)cc1,inactive
4,CC(C)(Cc1ccccc1)NCC(O)c1ccc(O)c(NS(C)(=O)=O)c1 (centres undefined),inactive
5,COc1cc(NC(=O)c2cc(C3CC3)on2)c(OC)cc1Cl,inactive
6,C=C(C)C(=O)O[C@H]1[C@H]2C(=C)C(=O)O[C@@H]2/C=C(\CO)CC/C=C(/C=O)[C@@H]1O,inactive
7,CC(C)n1c(=O)c(C(=O)NC2CC3CCC(C2)N3C[C@@H](O)CN(C)S(C)(=O)=O)cc2ccccc21 (some centres undefined),inactive
8,O=C(Nc1ccc(CN2CCOCC2)cc1)c1ccc(-c2cccc(Cl)c2)o1,inactive
9,Cc1ccc(OC[C@H](O)[C@H](C)NC(C)C)c2c1CCC2,inactive
